These results are taken from PubChem BioAssay (NCI).

Test systems include SR leukemia; RPMI-8226 leukemia; OVCAR-8 ovarian; OVCAR-5 ovarian; OVCAR-4 ovarian; SK-OV-3 ovarian; IGROV1 ovarian; OVCAR-3 ovarian; HS 578T breast; NCI/ADR-RES ovarian.
What all share (experiment): NCI-60 one-dose screen, 48 h (100 = growth as untreated, 0 = no growth, -100 = all killed)
Common to all, as to conditions: 10 µM

About 83,000 compounds went through this panel and 20% of them were active in at least one assay; those are over-represented in the sample as a whole.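 Growth was measured after 48 h exposure to one concentration of compound in 96-well plates. Values under 10 count as active.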 Values without a mark were called inactive. Calls of active or inactive are those of the source.

`CCCC1(CN2c3ccccc3Sc3ccc(Cl)cc32)CCN(CC)C1` (stereo not given): the growth was -50.1% (active) in the assay on SR leukemia; -43.2% (active) with RPMI-8226 leukemia; -41.2% (active) in the assay on OVCAR-8 ovarian; 8.89% (active) in the assay with OVCAR-5 ovarian; 28.3% in the assay on OVCAR-4 ovarian; 21.7% in the assay with SK-OV-3 ovarian. Also, the growth with IGROV1 ovarian is -42.7% (active); in the assay on OVCAR-3 ovarian it was 2.48% (active); in the assay on HS 578T breast, -22.8% (active); with NCI/ADR-RES ovarian it was 31.4%.

Regarding `S=c1cnc2ccccc2[nH]1`, the growth was 103% in the assay on SR leukemia; 100% in the assay on RPMI-8226 leukemia; 96.2% in the assay on OVCAR-8 ovarian; 104% in the assay with OVCAR-5 ovarian; 105% in the assay on OVCAR-4 ovarian; 96% in the assay with SK-OV-3 ovarian. In addition, the growth in the assay with IGROV1 ovarian was 97.2%; in the assay on OVCAR-3 ovarian, 106%; with HS 578T breast, 91.5%; with NCI/ADR-RES ovarian it was 98.6%.

In the case of `Cc1c2c(nn1C(=O)c1nn(-c3ccc(Cl)cc3)cc1O)-c1ccccc1CC2`, the growth in the assay on SR leukemia was -39.9% (active); in the assay on RPMI-8226 leukemia it was -35.3% (active); in the assay on OVCAR-8 ovarian, 6.41% (active); with OVCAR-5 ovarian it was 40.8%; in the assay with OVCAR-4 ovarian it was 15.6%; in the assay on SK-OV-3 ovarian, 13%. Moreover, the growth in the assay on IGROV1 ovarian was 17.8%; in the assay on OVCAR-3 ovarian, -3.9% (active); in the assay on HS 578T breast, 71.5%; in the assay on NCI/ADR-RES ovarian, 6% (active).

In the case of `COc1ccc(N=Nc2cc(OC)c(OC)c(OC)c2)cc1`, the growth is 58.2% in the assay with SR leukemia; 72.8% with RPMI-8226 leukemia; 87.2% with OVCAR-8 ovarian; 77.8% with OVCAR-5 ovarian; 100% in the assay with OVCAR-4 ovarian; 77.6% with SK-OV-3 ovarian. Also, the growth with IGROV1 ovarian was 62.7%; in the assay on OVCAR-3 ovarian, 87.7%; with HS 578T breast it was 79.3%; in the assay with NCI/ADR-RES ovarian, 91.2%.

`Cc1noc(C)c1CSc1ccccc1C(=O)N1CCN(c2cccc(C(F)(F)F)c2)CC1`: the growth in the assay on SR leukemia is 39%; in the assay with RPMI-8226 leukemia it was 54.3%; in the assay with OVCAR-8 ovarian, 94.2%; in the assay on OVCAR-5 ovarian, 88.1%; in the assay with OVCAR-4 ovarian it was 67%; with SK-OV-3 ovarian, 75.3%. Further, the growth was 83.7% in the assay with IGROV1 ovarian, 82.1% in the assay on OVCAR-3 ovarian, 90.4% in the assay on HS 578T breast and 72.3% in the assay with NCI/ADR-RES ovarian.

Take `N=C1S/C(=C/c2ccc(-c3ccc4c(c3)C(=O)NC4=O)o2)C(=O)N1c1ccc(Br)cc1`: the growth in the assay on SR leukemia was 25%; with RPMI-8226 leukemia, 38.8%; with OVCAR-8 ovarian, 37.8%; with OVCAR-5 ovarian, 86.3%; in the assay with OVCAR-4 ovarian, 1.3% (active); in the assay on SK-OV-3 ovarian it was 62.3%. The growth is 21.9% with IGROV1 ovarian, 51.4% in the assay on OVCAR-3 ovarian, 61.6% in the assay on HS 578T breast and 50.5% in the assay with NCI/ADR-RES ovarian.

Consider `Cc1ccc(C(=O)C2C(=O)C3CCC2C3)cc1` (stereo not given), for which the growth with SR leukemia was 129%; with RPMI-8226 leukemia it was 99.3%; with OVCAR-8 ovarian, 100%; in the assay on OVCAR-5 ovarian, 99%; in the assay on OVCAR-4 ovarian, 102%; in the assay with SK-OV-3 ovarian, 107%. In addition, the growth with IGROV1 ovarian was 113%; in the assay on OVCAR-3 ovarian, 107%; with HS 578T breast, 106%; in the assay with NCI/ADR-RES ovarian it was 99.3%.

On to `Cc1ccccc1N1C(=O)c2cc(S(N)(=O)=O)c(Cl)cc2NC1C` (stereo not given), for which the growth was 87.1% in the assay with SR leukemia; 106% in the assay with RPMI-8226 leukemia; 108% with OVCAR-8 ovarian; 108% with OVCAR-5 ovarian; 111% in the assay with OVCAR-4 ovarian; 128% in the assay on SK-OV-3 ovarian. Also, the growth in the assay on IGROV1 ovarian was 111%; with OVCAR-3 ovarian, 109%; with HS 578T breast, 111%; in the assay with NCI/ADR-RES ovarian, 103%.

On to `COc1cc(-c2nn(-c3cccc(NC(=O)CN4CCOCC4)c3)cc2-c2cccnc2)ccc1Cl`, for which the growth with SR leukemia is 37.3%; in the assay with RPMI-8226 leukemia it was 60.5%; with OVCAR-8 ovarian it was 76.4%; in the assay with OVCAR-5 ovarian, 108%; in the assay with OVCAR-4 ovarian it was 101%; in the assay with SK-OV-3 ovarian, 95.8%. Further, the growth was 79.6% in the assay with IGROV1 ovarian, 77.2% in the assay with OVCAR-3 ovarian, 76.3% in the assay with HS 578T breast and 59% in the assay with NCI/ADR-RES ovarian.

Consider `COc1cc(/C=C2\CCCC3=C2NC(N)=NC3c2cc(OC)c(OC)c(OC)c2)cc(OC)c1OC` (stereo not given), for which the growth is 1.07% (active) in the assay on SR leukemia; -15.4% (active) with RPMI-8226 leukemia; -35.8% (active) in the assay with OVCAR-8 ovarian; 6.85% (active) with OVCAR-5 ovarian; 27% in the assay with OVCAR-4 ovarian; 7.16% (active) with SK-OV-3 ovarian. Also, the growth is -19.4% (active) in the assay on IGROV1 ovarian, -17.7% (active) with OVCAR-3 ovarian, 37% in the assay on HS 578T breast and 3.96% (active) in the assay with NCI/ADR-RES ovarian.

`CCCCC(CC)CN=C(N)NC(N)=NCCCCCCN=C(N)NC(N)=NCC(CC)CCCC` (stereo not given): the growth with SR leukemia was -67.4% (active); with RPMI-8226 leukemia it was -46.7% (active); in the assay with OVCAR-8 ovarian, -71.6% (active); in the assay with OVCAR-5 ovarian, -87.1% (active); in the assay on OVCAR-4 ovarian, -57.2% (active); with SK-OV-3 ovarian it was -38% (active). For the same molecule, the growth in the assay with IGROV1 ovarian was -66.8% (active); in the assay on OVCAR-3 ovarian, -83.6% (active); in the assay with HS 578T breast, -52.6% (active); with NCI/ADR-RES ovarian, 46.7%.
